Experiment [1] in a line: qHTS assay to identify small molecule agonists of the sonic hedgehog signaling (Shh) pathway (AID 1259368).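 Note: NIH/3T3-derived 3T3Gli1-Luc cells carrying a stable Gli1-driven firefly luciferase reporter; series mostly up to about 92 µM; nearly all actives have a fitted effect of over 15% in size.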 The procedure, abridged:
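Steps: seed 3T3 Gli1-Luc cells, incubate 4 hr at 37 C, pin-transfer compounds in DMSO alongside a positive control, incubate 24 hr, add luciferase detection reagent, wait 30 min at room temperature, read luminescence.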

Experiment [2] is described as follows: qHTS assay to identify small molecule antagonists of the sonic hedgehog signaling (Shh) pathway (AID 1259369). Note: nearly all actives have a fitted effect of over 45% in size. Note: potency is the fitted concentration of half-maximal effect. The procedure, abridged:
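Inhibition of Shh signalling is measured as reduced Gli1-response-element firefly luciferase output in an NIH/3T3-derived stable reporter clone stimulated with conditioned medium for 24hr.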

Experiment [3] addresses Estrogen receptor beta (Homo sapiens) (UniProt Q92731). The experiment is described as follows: qHTS assay to identify small molecule agonists of the estrogen receptor beta (ER-beta) signaling pathway (AID 1259377; active = well fitted activation curve with a large enough effect in the signal ratio in the repeat runs, not every such curve was filed as active; the % refers to the signal ratio). The essentials:
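A UAS-controlled beta-lactamase reporter in ER-beta-UAS-bla HEK293T cells reports receptor activation. Compounds act for 16 hr at 37C in 2% charcoal-stripped serum, and a FRET substrate is read by fluorescence after 2 hours.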

Experiment [4] shares this target. The experiment is described as follows: qHTS assay to identify small molecule antagonists of the estrogen receptor beta (ER-beta) signaling pathway (AID 1259378; active = well fitted inhibition curve with a large enough effect in the signal ratio in the repeat runs, not every such curve was filed as active; the % refers to the signal ratio). The procedure, abridged: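 Antagonist mode: compounds added to beta-lactamase reporter HEK293T ER-beta-UAS cells stimulated with E2 (1nM final), 16 hr at 37C. LiveBLAzer B/G FRET substrate, 2 hours room temperature, fluorescence read-out.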

The nature of experiment [5]: qHTS assay to identify small molecule agonists of the estrogen receptor beta (ER-beta) signaling pathway - cell viability counter screen (AID 1259380; active = well fitted curve in the direction sought with a large enough effect in the repeat runs; an effect the other way counts as inactive or inconclusive; note: nearly all actives have a fitted effect of over 30% in size). The essentials: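 Same-well viability counter screen. Cells: ER-beta-UAS-bla HEK293T, plated 6 hr before compound, in 2% charcoal-stripped FBS. Compound exposure 16 hr, 37C; viability by CellTiter-Glo luminescence after 30 min at room temperature.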

Experiment [6] in a line: qHTS assay to identify small molecule antagonists of the estrogen receptor beta (ER-beta) signaling pathway - cell viability counter screen (AID 1259382; active = well fitted curve in the direction sought with a large enough effect in the repeat runs; an effect the other way counts as inactive or inconclusive;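 note: HEK293T cells carrying ER-beta-UAS-bla reporter stimulated with estradiol; series mostly up to about 92 µM; nearly all actives have a fitted effect of over 55% in size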). The essentials:
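Following a 6 hr plating period, HEK293T cells carrying a UAS-driven beta-lactamase reporter under ER-beta control received compounds and 1nM E2 (final). After 16 hr at 37C and 2 hr substrate loading, CellTiter-Glo luminescence indicated viability.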

Experiment [7] addresses Estrogen receptor (Homo sapiens) (UniProt P03372). The experiment is described as follows: qHTS assay to identify small molecule agonists of the estrogen receptor alpha (ER-alpha) signaling pathway in the presence of an antagonist (AID 1259383). Note: top concentration of the series differs between compounds; nearly all actives have a fitted effect of over 15% in size. The procedure, abridged:
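Cells are hormone-deprived for 5 days (charcoal-stripped FBS, no phenol red), plated for 24hr, spiked with 10.0nM ICI-182,780, then dosed at 15 concentrations. After 22hr at 37C, ONE-Glo luminescence reports ERE-luciferase activity.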

Experiment [8] in a line: qHTS assay to identify small molecule agonists or antagonists of the thyroid stimulating hormone receptor (TSHR) signaling pathway - wild type cell line counter screen (AID 1259384). The essentials:
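Counter screen in untransfected Hek293: compounds (15-point titration, triplicate) plus phosphodiesterase inhibitor Ro20-1724 added after 18 h plating; 30 min RT. Intracellular cAMP via competitive d2/cryptate immunoassay, 1 h incubation.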

For experiment [9], the target named is Thyrotropin receptor (Homo sapiens) (UniProt P16473). The experiment is described as follows: qHTS assay to identify small molecule antagonists of the thyroid stimulating hormone receptor (TSHR) signaling pathway (AID 1259385). Note: nearly all actives have a fitted effect of over 20% in size. The essentials: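 Antagonist mode: compound-treated TSHR-expressing HEK293 cells were stimulated with 1.5 ng/mL TSH (final) in presence of Ro20-1724 for 30 min at RT. HTRF cAMP detection after 1 h; each compound tested at 15 concentrations, triplicate.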

Experiment [10] in a line: qHTS assay to identify small molecule agonists of the estrogen receptor alpha (ER-alpha) signaling pathway in the presence of an antagonist - cell viability counter screen (AID 1259386; active = well fitted curve in the direction sought with a large enough effect in the repeat runs; an effect the other way counts as inactive or inconclusive;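 note: series mostly up to about 92 µM; cells exposed to compounds for 22 h at 37 °C before the viability read; nearly all actives have a fitted effect of over 30% in size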). The essentials: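 Cells are starved of estrogens for 5 days in charcoal-stripped serum, seeded for 24hr and co-treated with ICI-182,780 (10.0nM final) and test compounds. After 22hr at 37C, viability is read as CellTiter-Fluor fluorescence.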

Experiment [11] addresses Progesterone receptor (Homo sapiens) (UniProt P06401). The experiment is described as follows: qHTS assay to identify small molecule antagonists of the progesterone receptor (PR) signaling pathway (AID 1346795; active = well fitted inhibition curve with a large enough effect in the signal ratio in the repeat runs, not every such curve was filed as active; the % refers to the signal ratio). The essentials: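 HEK293T PR-UAS-bla reporter cells in charcoal-stripped serum (2%) received compound after a 6 hr settling period, followed by R5020 agonist at 1 nM final; 16 hr incubation preceded the FRET substrate step and fluorescence measurement.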

A short description of experiment [12]: qHTS assay to identify small molecule antagonists of the progesterone receptor (PR) signaling pathway - cell viability counter screen (AID 1346798; active = well fitted curve in the direction sought with a large enough effect in the repeat runs; an effect the other way counts as inactive or inconclusive; note: series mostly up to about 92 µM; nearly all actives have a fitted effect of over 50% in size). The procedure, abridged: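 Same-well multiplex: after 16 hr at 37C with compound and R5020 stimulation, HEK293T cells carrying a UAS-bla reporter received LiveBLAzer substrate (2 hr RT), then CellTiter-Glo (30 min RT) for luminescent viability.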

Experiment [13] can be described thus: qHTS assay to identify small molecule antagonists of the TGF-beta/Smad signaling pathway - cell viability counter screen (AID 1346824; active = well fitted curve in the direction sought with a large enough effect in the repeat runs; an effect the other way counts as inactive or inconclusive; note: nearly all actives have a fitted effect of over 50% in size). The essentials:
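Cytotoxicity counter-screen run in the same wells as the beta-lactamase Smad reporter read: CellTiter-Glo luminescence after 30 min at room temperature. HEK 293T SBE-bla cells had 5 hr compound exposure at 37 C with TGF-beta1 (0.25 ng/mL stock).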

Experiment [14] in a line: qHTS assay to identify small molecule agonists of the TGF-beta/Smad signaling pathway (AID 1346859; active = well fitted activation curve with a large enough effect in the signal ratio in the repeat runs, not every such curve was filed as active; the % refers to the signal ratio; note: series mostly up to about 77 µM). The essentials: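 Smad-responsive beta-lactamase reporter cells (HEK 293T) received compounds from DMSO stocks after overnight attachment, were incubated 5 hr, then treated 2 hr with FRET substrate before dual-emission fluorescence measurement (405 nm excitation).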
Experiment [15] deals with Thyrotropin-releasing hormone receptor (Homo sapiens) (UniProt P34981). The experiment is described as follows: qHTS assay to identify small molecule antagonists of the thyrotropin-releasing hormone receptor (TRHR) signaling pathway (AID 1346877; active = well fitted inhibition curve with a large enough effect in the repeat runs, not every such curve was filed as active; note: series mostly up to about 51 µM). The essentials: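 Cells (TRHR-HEK293) are plated and kept 18 h at 37 °C/5% CO2. A calcium-sensitive dye is added for 2 h, compound follows for 5 min at room temperature, and TRH is then given at 1 nM final.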

A short description of experiment [16]: qHTS assay to identify small molecule agonists of the progesterone receptor (PR) signaling pathway - cell viability counter screen (AID 1346799). Note: nearly all actives have a fitted effect of over 45% in size. The procedure, abridged:
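Counter screen for cytotoxicity: compound-treated PR-UAS-bla HEK293T cells (16 hr, 37C, 5% CO2) were assayed with CellTiter-Glo, luminescence measured after 30 min at room temperature.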

Experiment [17] can be described thus: qHTS assay to identify small molecule agonists of the TGF-beta/Smad signaling pathway - cell viability counter screen (AID 1346829; active = well fitted curve in the direction sought with a large enough effect in the repeat runs; an effect the other way counts as inactive or inconclusive; note: top concentration of the series differs between compounds; nearly all actives have a fitted effect of over 45% in size). The procedure, abridged: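 Tox21 qHTS format: SBE-bla HEK 293T cells treated with DMSO-dissolved compounds for 5 hr; CellTiter-Glo luminescence after 30 min at room temperature.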
Experiment [18] can be described thus: qHTS assay to identify small molecule agonists of the androgen receptor (AR) signaling pathway in the presence of an antagonist - cell viability counter screen (AID 1259379; active = well fitted curve in the direction sought with a large enough effect in the repeat runs; an effect the other way counts as inactive or inconclusive;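 note: MDA-kb2 human breast cancer cells carrying an MMTV luciferase reporter; series mostly up to about 92 µM; nearly all actives have a fitted effect of over 25% in size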). The procedure, abridged: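 Fluorescence from CellTiter-Fluor, added after 15 hr and read 1 hr later, gave cell viability. Cells were MDA-kb2 exposed to compounds (15 concentrations) in the presence of 3.0uM nilutamide at 37C, 0% CO2.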

The target in experiment [19] is Progesterone receptor (Homo sapiens) (UniProt P06401). The experiment is described as follows: qHTS assay to identify small molecule agonists of the progesterone receptor (PR) signaling pathway (AID 1346784). Note: nearly all actives have a fitted effect of over 30% in size. The procedure, abridged:
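Agonist mode, quantitative HTS format in a HEK 293T line expressing a UAS-controlled beta-lactamase reporter; 16 hr compound exposure at 37C in 2% charcoal-stripped FBS, then LiveBLAzer B/G FRET fluorescence.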

For experiment [20], the target named is Androgen receptor (Homo sapiens) (UniProt P10275). The experiment is described as follows: qHTS assay to identify small molecule agonists of the androgen receptor (AR) signaling pathway in the presence of an antagonist (AID 1259381). Note: nearly all actives have a fitted effect of over 15% in size. The essentials: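 Cells are MDA-kb2 (human breast carcinoma, MMTV-luc, AR/GR responsive). Nilutamide is present at 3.0uM final throughout; compounds are added at 15 concentrations and incubated 16hr at 37C before ONE-Glo luminescence detection.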

Unmarked numbers belong to inactive results. Inconclusive results are not listed. Calls of active or inactive are those of the source. Unless noted, calls come from the whole dose curve.

Estrogen receptor beta (Homo sapiens), sequence (Q92731 whole entry, looked up): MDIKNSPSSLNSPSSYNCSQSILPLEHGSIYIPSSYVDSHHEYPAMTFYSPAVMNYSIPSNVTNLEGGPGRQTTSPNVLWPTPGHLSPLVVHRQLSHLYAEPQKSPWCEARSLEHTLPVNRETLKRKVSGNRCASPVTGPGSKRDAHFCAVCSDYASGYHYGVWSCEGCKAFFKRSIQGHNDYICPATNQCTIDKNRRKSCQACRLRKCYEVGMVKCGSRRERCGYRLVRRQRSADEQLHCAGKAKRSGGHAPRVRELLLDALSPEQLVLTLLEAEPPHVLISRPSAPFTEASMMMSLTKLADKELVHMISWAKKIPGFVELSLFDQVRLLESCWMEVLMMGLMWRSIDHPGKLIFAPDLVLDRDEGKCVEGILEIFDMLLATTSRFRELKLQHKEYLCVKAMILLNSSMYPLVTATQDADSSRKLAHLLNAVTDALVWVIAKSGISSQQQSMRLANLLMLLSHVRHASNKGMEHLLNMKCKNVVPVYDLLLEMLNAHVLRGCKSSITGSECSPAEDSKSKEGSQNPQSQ
Thyrotropin receptor (Homo sapiens), sequence (P16473 whole entry, looked up): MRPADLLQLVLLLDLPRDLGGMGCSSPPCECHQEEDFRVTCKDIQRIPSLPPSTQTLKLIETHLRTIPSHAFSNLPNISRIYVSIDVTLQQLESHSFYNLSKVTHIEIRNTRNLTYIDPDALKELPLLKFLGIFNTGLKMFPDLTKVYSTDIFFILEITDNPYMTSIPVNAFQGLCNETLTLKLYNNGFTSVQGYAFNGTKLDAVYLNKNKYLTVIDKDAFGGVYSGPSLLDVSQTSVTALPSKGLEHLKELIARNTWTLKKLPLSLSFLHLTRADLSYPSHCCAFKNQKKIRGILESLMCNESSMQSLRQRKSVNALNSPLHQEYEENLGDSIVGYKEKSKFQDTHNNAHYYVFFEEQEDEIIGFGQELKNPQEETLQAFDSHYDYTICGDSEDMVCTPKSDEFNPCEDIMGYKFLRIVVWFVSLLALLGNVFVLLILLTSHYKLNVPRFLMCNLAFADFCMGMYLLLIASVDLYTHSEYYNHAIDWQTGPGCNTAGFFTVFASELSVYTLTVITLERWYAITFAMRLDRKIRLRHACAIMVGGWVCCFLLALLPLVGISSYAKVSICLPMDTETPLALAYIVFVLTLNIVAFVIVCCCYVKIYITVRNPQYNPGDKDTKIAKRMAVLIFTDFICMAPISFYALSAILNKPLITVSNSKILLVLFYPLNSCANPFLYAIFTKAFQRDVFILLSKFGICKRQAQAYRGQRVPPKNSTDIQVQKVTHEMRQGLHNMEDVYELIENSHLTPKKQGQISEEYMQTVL
Thyrotropin-releasing hormone receptor (Homo sapiens), sequence (P34981 whole entry, looked up): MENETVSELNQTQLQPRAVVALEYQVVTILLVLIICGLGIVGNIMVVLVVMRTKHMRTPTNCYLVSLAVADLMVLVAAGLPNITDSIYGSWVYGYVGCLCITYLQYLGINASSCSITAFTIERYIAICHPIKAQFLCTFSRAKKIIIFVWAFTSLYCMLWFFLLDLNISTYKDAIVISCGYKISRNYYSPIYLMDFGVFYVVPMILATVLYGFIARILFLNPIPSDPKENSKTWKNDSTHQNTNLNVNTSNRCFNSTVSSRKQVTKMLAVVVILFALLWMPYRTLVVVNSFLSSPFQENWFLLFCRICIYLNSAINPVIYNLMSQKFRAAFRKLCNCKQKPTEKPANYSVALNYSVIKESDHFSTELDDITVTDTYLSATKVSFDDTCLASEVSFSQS
Estrogen receptor (Homo sapiens), sequence (P03372 whole entry, looked up): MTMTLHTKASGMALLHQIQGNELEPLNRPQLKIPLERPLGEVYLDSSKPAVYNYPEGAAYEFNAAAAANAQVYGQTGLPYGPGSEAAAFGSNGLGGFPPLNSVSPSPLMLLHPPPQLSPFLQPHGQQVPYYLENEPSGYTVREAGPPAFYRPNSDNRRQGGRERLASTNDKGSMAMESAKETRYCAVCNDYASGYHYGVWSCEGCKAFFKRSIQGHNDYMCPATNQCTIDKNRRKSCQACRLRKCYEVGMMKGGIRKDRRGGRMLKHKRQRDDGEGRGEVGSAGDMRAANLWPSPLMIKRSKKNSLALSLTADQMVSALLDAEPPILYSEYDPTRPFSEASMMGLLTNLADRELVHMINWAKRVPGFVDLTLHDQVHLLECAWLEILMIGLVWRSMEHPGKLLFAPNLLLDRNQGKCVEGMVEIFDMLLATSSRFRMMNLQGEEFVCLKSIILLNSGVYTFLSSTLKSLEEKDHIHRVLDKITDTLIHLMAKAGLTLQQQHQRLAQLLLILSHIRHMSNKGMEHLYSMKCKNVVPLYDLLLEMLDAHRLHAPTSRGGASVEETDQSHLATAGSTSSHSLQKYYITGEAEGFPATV
Progesterone receptor (Homo sapiens), sequence (P06401 whole entry, looked up): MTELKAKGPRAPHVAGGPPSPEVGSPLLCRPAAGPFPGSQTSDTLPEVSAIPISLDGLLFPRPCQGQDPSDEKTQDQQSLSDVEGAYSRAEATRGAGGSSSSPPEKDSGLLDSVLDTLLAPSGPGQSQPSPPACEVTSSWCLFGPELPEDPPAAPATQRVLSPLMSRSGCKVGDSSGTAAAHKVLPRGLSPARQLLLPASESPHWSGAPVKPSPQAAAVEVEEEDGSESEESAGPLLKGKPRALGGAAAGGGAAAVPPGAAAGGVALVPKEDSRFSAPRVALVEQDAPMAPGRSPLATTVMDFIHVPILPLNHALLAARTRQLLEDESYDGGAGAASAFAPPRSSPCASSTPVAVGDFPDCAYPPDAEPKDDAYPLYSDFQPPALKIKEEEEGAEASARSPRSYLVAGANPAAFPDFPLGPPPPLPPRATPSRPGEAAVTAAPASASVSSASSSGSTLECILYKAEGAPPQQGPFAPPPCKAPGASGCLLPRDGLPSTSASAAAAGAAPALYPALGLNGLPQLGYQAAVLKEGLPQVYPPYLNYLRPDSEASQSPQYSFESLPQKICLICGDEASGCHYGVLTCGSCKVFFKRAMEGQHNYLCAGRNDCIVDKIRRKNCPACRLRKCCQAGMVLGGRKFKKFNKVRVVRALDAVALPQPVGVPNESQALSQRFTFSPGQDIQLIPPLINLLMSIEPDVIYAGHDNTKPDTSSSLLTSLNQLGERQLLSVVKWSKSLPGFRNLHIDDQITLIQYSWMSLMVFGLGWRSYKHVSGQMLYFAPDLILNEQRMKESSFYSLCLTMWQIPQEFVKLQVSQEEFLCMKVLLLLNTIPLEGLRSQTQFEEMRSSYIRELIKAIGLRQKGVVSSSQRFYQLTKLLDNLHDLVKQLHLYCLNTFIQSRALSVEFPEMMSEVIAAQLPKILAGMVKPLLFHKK
Androgen receptor (Homo sapiens), sequence (P10275 whole entry, looked up): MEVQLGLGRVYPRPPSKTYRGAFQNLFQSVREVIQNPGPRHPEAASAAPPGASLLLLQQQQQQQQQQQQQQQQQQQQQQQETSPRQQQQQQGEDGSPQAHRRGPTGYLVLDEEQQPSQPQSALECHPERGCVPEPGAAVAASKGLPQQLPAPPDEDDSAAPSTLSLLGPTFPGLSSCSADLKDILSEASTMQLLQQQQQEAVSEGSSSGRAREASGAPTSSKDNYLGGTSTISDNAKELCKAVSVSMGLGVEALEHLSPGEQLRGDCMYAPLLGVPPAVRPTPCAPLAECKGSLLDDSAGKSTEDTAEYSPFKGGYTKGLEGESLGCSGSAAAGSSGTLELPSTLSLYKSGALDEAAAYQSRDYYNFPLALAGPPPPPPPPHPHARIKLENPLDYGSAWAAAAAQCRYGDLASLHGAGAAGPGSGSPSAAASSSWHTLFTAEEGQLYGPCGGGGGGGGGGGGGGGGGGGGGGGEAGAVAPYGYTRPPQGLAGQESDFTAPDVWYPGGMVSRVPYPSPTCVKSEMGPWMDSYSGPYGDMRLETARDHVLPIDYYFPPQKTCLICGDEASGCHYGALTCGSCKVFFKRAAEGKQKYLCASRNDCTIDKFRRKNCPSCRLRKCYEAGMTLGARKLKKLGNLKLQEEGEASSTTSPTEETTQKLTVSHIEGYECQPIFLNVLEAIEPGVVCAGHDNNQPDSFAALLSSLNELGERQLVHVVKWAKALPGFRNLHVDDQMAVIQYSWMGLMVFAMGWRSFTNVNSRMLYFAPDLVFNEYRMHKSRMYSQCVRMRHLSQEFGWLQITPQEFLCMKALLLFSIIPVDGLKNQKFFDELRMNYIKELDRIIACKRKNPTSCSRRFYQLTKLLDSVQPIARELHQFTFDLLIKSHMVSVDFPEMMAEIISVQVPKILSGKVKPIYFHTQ

Consider `CCCCCCC(CCCCCCCCCCC(=O)OCC(COC(C)=O)OC(C)=O)OC(C)=O` (configuration not stated), for which the Potency entry in experiment [1], in [4], in experiment [5], in experiment [6], in experiment [7] and in experiment [9] was “inactive” in each case. The Potency entry in experiment [11] and in [12] was “inactive” in each case. Besides, the Potency in [2] was 1060 nM (active). Further, the molecule was called inactive in experiment [3], in experiment [8], in [10], in experiment [13], in experiment [14] and in experiment [15].

For `O=C(O)C1CCC1`, the Potency entry in experiment [1], in [2], in experiment [4], in experiment [5], in experiment [6] and in experiment [7] was “inactive” throughout. The Potency entry in experiment [9], in experiment [11], in [12] and in experiment [16] was “inactive” throughout. The result in [3], in experiment [8], in experiment [10], in experiment [17], in experiment [14] and in [15] was inactive.

For `Fc1ccccc1-c1ccccc1`, the Potency entry in [1], in [2], in experiment [4], in [18], in experiment [5] and in experiment [7] was “inactive” in each case. For the same molecule, the Potency entry in experiment [9], in experiment [19], in experiment [11], in [12] and in experiment [16] was “inactive” in each case. Further, the outcome in [3], in experiment [8], in experiment [10], in experiment [17] and in experiment [14] was inactive.

Turning to `NS(=O)(=O)c1cc(C2(O)NC(=O)c3ccccc32)ccc1Cl` (configuration not stated), the Potency result in experiment [1], in experiment [2], in [4], in [18], in [6] and in [9] was “inactive” each time. For the same molecule, the Potency entry in experiment [19] and in experiment [12] was “inactive” throughout. In addition, the result in [3], in experiment [8], in experiment [10], in experiment [17], in experiment [14] and in experiment [15] was inactive.

Turning to `COc1cccc(OC)c1`, the Potency entry in experiment [1], in [2], in experiment [4], in experiment [18], in experiment [5] and in experiment [9] was “inactive” each time. Besides, the Potency entry in [19], in experiment [11], in experiment [12] and in [16] was “inactive” each time. Also, the result in experiment [3], in [8], in [10], in experiment [13], in [14] and in [15] was inactive.

For `O=C(O)c1ccc[n+]([O-])c1`, the Potency result in experiment [1], in experiment [2], in experiment [4], in experiment [5], in [20] and in experiment [6] was “inactive” in each case. The Potency entry in experiment [7], in [9], in experiment [11], in experiment [12] and in experiment [16] was “inactive” throughout. In addition, the call in experiment [3], in experiment [8], in experiment [10], in experiment [17], in experiment [14] and in [15] was inactive.

On to `CN(C)N=Nc1ccccc1`, for which the Potency result in experiment [1], in experiment [2], in experiment [4], in experiment [18], in experiment [5] and in experiment [6] was “inactive” in each case. For the same molecule, the Potency result in experiment [9], in experiment [19], in [11], in experiment [12] and in [16] was “inactive” each time. For the same molecule, the molecule was called inactive in experiment [3], in [8], in [10], in experiment [13], in experiment [17] and in [14]. Further, the molecule was classed as inactive in experiment [15].

Source of the values: PubChem BioAssay (Tox21).
